{"source": "PubChem BioAssay (EPA / NIEHS)", "note": "Results filed as inconclusive are left out. Activity calls are given as the source filed them. Rule for the calls: active = hit-call score of the fitted dose curve at least 0.9, where 1 is the maximum; inconclusive = response in the unintended direction; inactive = score below 0.9.", "data": [{"read-out": "organic anion transporter (SLCO1B1), SLCO1B1 (gene 10599)", "assay": "CLD_SLCO1B1_24hr: CellzDirect (CLD) Gene Expression Assay for organic anion transporter (SLCO1B1) at 24 hours (AID 2283690)", "experimental": "CLD_24hr is a cell-based, multiplexed-readout assay that uses hepatocyte, a human liver primary cell, with measurements taken at 24 hours after chemical dosing in a 96-well plate.CLD_SLCO1B1_24hr is one of 16 assay component(s) measured or calculated from the CLD_24hr assay. It is designed to make measurements of mRNA induction, a form of inducible reporter, as detected with chemiluminescence signals by Quantitative Nuclease Protection Assay (qNPA) technology.Data from the assay component CLD_SLCO1B1_24hr was analyzed at the endpoint, CLD_SLCO1B1_24hr, in the positive analysis fitting direction relative to DMSO as the negative control and baseline of activity. Using a type of inducible reporter, gain-of-signal activity can be used to understand changes in the reporter gene as they relate to the gene SLCO1B1. Furthermore, this assay endpoint can be referred to as a primary readout. To generalize the intended target to other relatable targets, this assay endpoint is annotated to the transporter intended target family, where subfamily is organic anion transporter.\nHuman hepatocyte cultures were treated daily for two consecutive days with fresh dosing solutions containing appropriate concentrations of the 320 ToxCast chemicals (chemical identities were blinded to CellzDirect and other ToxCast collaborators), vehicle control (0.2% DMSO), and positive control inducers as summarized in Table 1. Due to the large number of treatment groups and chemicals examined, the ToxCast chemicals were divided into two groups (spanning two independent cultures of hepatocytes from separate donor preparations (Hu778: ToxCast plates 1 and 2; Hu776: ToxCast plates 3 and 4). Each preparation of human hepatocyte cultures was treated with respective vehicle control, medium only control, set of six positive controls/reference chemicals for the five hepatic receptor pathways, and a subset of eight of the ToxCast chemicals (indoxacarb, pyrithiobac-sodium, norflurazon, cyhalofop-butyl, methomyl, thiram, acetochlor, and propiconazole). These replicate data, coupled with internal replicates designed within the blinded ToxCast chemical library, provided additional data to evaluate interindividual differences between hepatocyte preparations and their potential impact on chemical profiles.Cell morphology and integrity were evaluated using phase-contrast microscopy as an indicator of hepatocyte cell health (Tyson & Green, 1987). Cultures for each treatment group (i.e., media, vehicle [0.2% DMSO], positive control inducers [multiple concentrations], and the ToxCast chemicals [multiple concentrations]) were observed and cell morphology was assessed relative to vehicle control cultures at each harvest time point (0, 6, 24, or 48 h). […] Images were evaluated at the conclusion of the study to assess changes in cell integrity and account for the effects of chemical exposure on uncharacteristic changes in concentration-dependent gene expression profiles. The results from these determinations of apparent cytotoxicity were annotated (yes/no) alongside the corresponding qNPA data for reference.At the conclusion of each treatment period, hepatocyte cultures (96-well) were washed with 1 volume of HBSS, lysed by addition of 25 ul ArrayPlate lysis buffer (HTG, Tucson, AZ), and 70 ul/well of Denaturation Oil, denatured by incubation at 95C for 10 min, and frozen at approximately -70C until analysis by nuclease protection assay (qNPA) (Roberts et al., 2007). For qNPA analysis, cell lysates were thawed at 50C for approximately 30 min, qNPA probes were added, and samples were incubated at 95C for 10 min to begin the detection process by denaturing the target RNA, dissociating the duplexes and secondary structure hybridization. At the conclusion of the hybridization period, S1 nuclease reagent was added to each sample to digest all nonprotected nucleotides at 50C for 60-90 min. […]", "values": [{"smiles": "COC(=O)c1ccccc1S(=O)(=O)NC(=O)N(C)c1nc(C)nc(OC)n1", "outcome": "inactive"}, {"smiles": "OCCOc1ccccc1", "outcome": "inactive"}, {"smiles": "CC[C@H](C)[C@H]1O[C@]2(C=C[C@@H]1C)C[C@@H]1C[C@@H](C/C=C(\\C)[C@@H](O[C@H]3C[C@H](OC)[C@@H](O[C@H]4C[C@H](OC)[C@@H](O)[C@H](C)O4)[C@H](C)O3)[C@@H](C)/C=C/C=C3\\CO[C@@H]4[C@H](O)C(C)=C[C@@H](C(=O)O1)[C@]34O)O2", "note": "(tested in a mixture with another compound)", "outcome": "inactive"}, {"smiles": "N#CN", "outcome": "inactive"}, {"smiles": "Cc1cc(C)nc(NC(=O)NS(=O)(=O)c2ccccc2C(=O)OC2COC2)n1", "outcome": "inactive"}, {"smiles": "CCS(=O)(=O)c1cccnc1S(=O)(=O)NC(=O)Nc1nc(OC)cc(OC)n1", "outcome": "inactive"}, {"smiles": "[2H]C1([2H])[n+]2ccccc2-c2cccc[n+]2C1([2H])[2H]", "outcome": "inactive"}, {"smiles": "O=C(Nc1ccccc1)Nc1cnns1", "outcome": "inactive"}, {"smiles": "CC(C)OC(=O)Nc1cccc(Cl)c1", "outcome": "inactive"}, {"smiles": "CCc1ccc(C(=O)NN(C(=O)c2cc(C)cc(C)c2)C(C)(C)C)cc1", "outcome": "inactive"}, {"smiles": "CN1CSC(=S)N(C)C1", "outcome": "inactive"}, {"smiles": "COP(=O)(OC)OC=C(Cl)Cl", "outcome": "inactive"}, {"smiles": "Oc1ccc(Cl)cc1Cc1ccccc1", "outcome": "inactive"}, {"smiles": "COP(=S)(OC)Oc1ccc([N+](=O)[O-])cc1", "outcome": "inactive"}, {"smiles": "COC(=O)c1ccccc1S(=O)(=O)NC(=O)Nc1nc(C)nc(OC)n1", "outcome": "inactive"}, {"smiles": "O=C1c2ccccc2C(=O)N1SC(Cl)(Cl)Cl", "outcome": "inactive"}, {"smiles": "Oc1cc(Cl)ccc1Oc1ccc(Cl)cc1Cl", "outcome": "inactive"}, {"smiles": "CC1(c2ccc(Oc3ccccc3)cc2)OC(=O)N(Nc2ccccc2)C1=O", "note": "(configuration not stated)", "outcome": "inactive"}, {"smiles": "CCOCN(C(=O)CCl)c1c(C)cccc1CC", "outcome": "inactive"}, {"smiles": "O=C(O)C(F)(F)C(F)(F)C(F)(F)C(F)(F)C(F)(F)C(F)(F)C(F)(F)F", "outcome": "inactive"}, {"smiles": "COc1cc(OC)nc(NC(=O)NS(=O)(=O)c2cc(NC=O)ccc2C(=O)N(C)C)n1", "outcome": "inactive"}, {"smiles": "CCN(CC)C(=O)SCc1ccc(Cl)cc1", "outcome": "inactive"}]}]}
